We go through 12 compounds from PMC5540273 (PLoS ONE, 2017).
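Further: kd values determined as follow-up on hits from a single-replicate KINOMEscan panel screen.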

In the first experiment the test system is KIT.
With `COC(=O)c1c(-c2ccccc2)c2cc(C(=O)O)ccc2c(=O)n1Cc1ccccc1`, the Kd (usually the concentration at which binding is half-saturated) came out at 100 nM. That is a sub-micromolar value.

`O=C(Nc1ccccc1)Nc1cccc(Oc2ccc3nccn3n2)c1`: the affinity, expressed as Kd, was 0.94 nM.

As for `COC(=O)c1c(-c2ccccc2)c2cc(OC)ccc2c(=O)n1Cc1ccccc1`, binding was put at a Kd of 170 nM. This Kd is about 180-fold higher than that of the compound before.

Take `CC(=O)Nc1nc2cnc(Nc3cc(NC(=O)c4cccc(CCC#N)c4)ccc3C)nc2s1`: the Kd is more than 10000 nM.

As for `Cn1ccc2ncnc(Oc3ccc(NC(=O)Nc4ccccc4)cc3)c21`, the Kd came out at 0.6 nM. This lies in the sub-nanomolar range.

`Cc1ccc(C(=O)Nc2ccc(Nc3ccnc4cc(-c5ccccn5)ccc34)cc2O)cc1.Cl` [GW440146] gave a Kd of 2200 nM.

In turn, `CC(C)(C)c1ccc(C(=O)Nc2cn3cc(-c4cccnc4)ccc3n2)cc1` returned a dissociation constant Kd of 320 nM.

`Cc1cccc(-c2nc(-c3ccc(S(C)(=O)=O)cc3)sc2-c2ccnc(NCCc3ccccc3)c2)c1` showed a Kd of 120 nM.

Another experiment relates to LCK.
For `COc1cc2nccc(Nc3ccc(NC(=O)c4ccc(C)cc4)c(O)c3)c2cc1OC.Cl` [GW440132], binding was put at a Kd of 560 nM.

Compound `Cc1ccc(C(=O)Nc2ccc(Nc3ccnc4cc(-c5ccccn5)ccc34)cc2O)cc1.Cl` [GW440146] had a Kd of 260 nM.

The compound `Cc1ccccc1-n1cnc2c(N)ncnc21` [SKF-97510] displayed a Kd of more than 10000 nM.

A further experiment concerns T1, LOK.
T1 construct: gene STK10
`Cn1ccc2ncnc(Oc3ccc(Nc4nc5ccccc5[nH]4)cc3)c21` yielded a Kd of 200 nM.

Take `Cn1ccc2ncnc(Oc3ccc(NC(=O)Nc4ccccc4)cc3)c21`: the Kd amounted to 280 nM.

`COc1cc2ncn(-c3cc(OCC4CCCO4)c(C(N)=O)s3)c2cc1OC` (centres unmarked) [GSK204607] showed a Kd of 100 nM.
